High-throughput results (PubChem BioAssay)
The list is not random: actives were taken first. Their share in the collection is about 1.8%.
p53ts 39C kill: qHTS Screen for Compounds that Selectively Target Cancer Cells with p53 Mutations: Cytotoxicity of p53ts Cells at the Nonpermissive Temperature | Potency, µM (top dose mostly 46.1 µM), inactives show top-dose activity change, negative = cell killing, usual class: cytotoxic | 1.5% of 130,000 active | H1299-p53A138V viability at 39C, ATP luminescence, 24 h; note: % is set by controls: 0 for no effect and ±100 for the full control effect; nearly all actives have a fitted effect of over 55% in size
p53ts 32C tox: qHTS Screen for Compounds that Selectively Target Cancer Cells with p53 Mutations: Cytotoxicity of p53ts Cells at the Permissive Temperature; H1299-p53A138V at 32C, ATP luminescence viability, 24 h; Potency, µM (titrated, usually from 46.1 µM), without a hit: at the top dose activity change, negative = cytotoxicity, usual class: cytotoxic; 0.93% of 130,000 active;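 note: 0% = DMSO and -100% = full killing by reference compound; nearly all actives have a fitted effect of over 55% in size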
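ATP-content luminescence (ATPlite) read-out after 24 h compound exposure at 32C in H1299-p53A138V cells (600/well). Tested up to 46 uM. Normalized to DMSO (0%) and 100 uM tamoxifen (100% killing); Hill-fit AC50.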
Imprint erasure: qHTS Assay for Compounds that Induce Erasure of Genomic Imprints | mouse ES Peg3-LacZ reporter, beta-gal luminescence, 40 h | Potency, µM (series often up to 60.7 µM), without a hit: at the highest dose activity change, positive = activation, hits mostly activators | 0.02% of 110,000 active | AID 1948, 2009
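Gelatin-coated wells received 300 freshly trypsinized female ES cells with a Peg3LacZ-Neo reporter on the maternal allele, then incubated 40 hours at 37C. BetaGlo was added for 5 minutes at room temperature before a single luminescence read.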
* marks the source's active call; other numbers are inactive results; ? = inconclusive; / = no result shown; [ ] = dose if it differs, or a comment. Calls come from the whole dose curve; as a rule, active = well fitted curve in the direction sought with a large enough effect; inconclusive = small, poorly fitted or top-dose-only effect, or another doubt; inactive = no such curve, though single readings can be large; an effect the other way counts as inactive or inconclusive. Potency is the fitted concentration of half-maximal effect.

SMILES	p53ts 39C kill	p53ts 32C tox	Imprint erasure
CCOc1ccccc1Nc1nc(-c2cccc(Cl)c2)c2c(n1)-c1ccccc1OC2	13µM*	?	-13%[10.9 µM]
COc1cccc(CNC(=O)CSc2n[nH]c(-c3ccccc3Cl)n2)c1	0%	-1%	6%[10.9 µM]
CCn1c2c(c(=O)n3ncc(C(=O)N4CCN(c5ccc(Cl)cc5)CC4)c13)CN(Cc1ccc(OC)cc1)CC2	-23%	6%	-14%[10.9 µM]
COc1ccc(OC)c(CNC(=O)c2cc(-c3ccc(Cl)s3)nc3ccccc23)c1	-7%	2%	-6%[10.9 µM]
CC(C)c1ccc(OCc2nc(-c3ccccn3)no2)c(Br)c1	?	?	-58%
CCC(CC)C(=O)Nc1ccc(OCc2cc(=O)n3ccc(C)cc3n2)cc1	-1%	7%	-7%[10.9 µM]
CC1(C)Cc2c(sc(NC(=O)c3ccco3)c2C#N)CO1	13µM*	10µM*	-59%
COc1ccc(-c2nnn3c2nc(NCc2ccccc2)c2ccccc23)cc1	-13%	-4%	-11%[10.9 µM]
c1ccc2[nH]c(-c3ccnc4ccccc34)nc2c1	-4%	-11%	-16%
CC1CCN(C(=O)CSc2c3c(nc4cc(Cl)ccc24)CCCC3)CC1	16µM*	-28%	7%[10.9 µM]
CC(=O)c1cccc(NC(=O)CCn2nc(C)c(S(=O)(=O)N(C)C)c2C)c1	-29%	1%	-9%[10.9 µM]
O=C(Nc1ccccc1C(F)(F)F)c1noc2c1CCCCC2	13µM*	13µM*	-9%[10.9 µM]
CC(=O)NC1=C(NC2CCS(=O)(=O)C2)C(=O)c2ccccc2C1=O (stereo not drawn)	?	16µM*	/
COc1ccc(-n2ncc3c(N4CCCCC4)ncnc32)cc1	3.2µM*	2.5µM*	/
C[C@@H]1C[C@H](C)CN(S(=O)(=O)c2cc(Cl)c(Oc3ccc([N+](=O)[O-])cc3Cl)c(Cl)c2)C1	10%[9.22 µM]	8%[9.22 µM]	21%[10.9 µM]
Cc1noc(Cn2c(=O)c3ccccc3n(CC(=O)Nc3cc(Cl)ccc3C)c2=O)n1	4%	-5%	19%[10.9 µM]
CC(C)CCNC(=O)C1CCN(c2nc3ccccc3o2)CC1	-7%	-6%	-10%
CCOc1ccccc1Nc1nnc(-c2cc3cc(Cl)ccc3oc2=O)s1	?	6%	-9%[10.9 µM]
O=C(NCCO)c1ccc(Cc2nc3ccccc3[nH]2)cc1	-5%	-6%	/
O=C(Nc1ccc(S(=O)(=O)Nc2ccccc2)cc1)C1COc2ccccc2O1 (stereo not drawn)	22µM*	?	/
COc1cc(SC)ccc1C(=O)Nc1ccc2c(c1)OCCO2	13µM*	10µM*	-74%
O=c1c(-c2ccccc2)nc2cnc(N3CCOCC3)nc2n1-c1ccccc1	-6%	-8%	/
CO[C@H]1COC(=O)C/C=C\[C@H](C)[C@H](OC)COC(=O)[C@@H](C)NC(=O)C/C=C\[C@@H]1C	5%[9.22 µM]	4%[9.22 µM]	/
COc1ccccc1N1CCN(C(=O)CSc2nc(-c3ccc(C(C)C)cc3)no2)CC1	?	7.9µM*	-11%[10.9 µM]
COc1ccccc1-c1nc(-c2ccccn2)no1	5µM*	4µM*	-94%
SMILES	p53ts 39C kill	p53ts 32C tox	Imprint erasure
CCOCCCNC(=O)C1CCN(c2nn3cc(-c4ccc(F)cc4)nc3s2)CC1	/	-7%	/
O=C(Nc1ccc(OC(F)(F)F)cc1)c1cc2ccccn2n1	?	?	-21%[10.9 µM]
O=C1C=C(Nc2nc(C(=O)O)cc(=O)[nH]2)c2ccccc2C1=O	4%[9.22 µM]	-2%[9.22 µM]	-8%[10.9 µM]
O=C(N/N=C1/C[C@@H](O)[C@@H](O)[C@@H]2[C@@H]3C(=O)N(C4CCCCC4)C(=O)[C@H]3CC[C@H]12)OCc1ccccc1	13%[9.22 µM]	2%[9.22 µM]	/
COc1ccc(S(=O)(=O)Nc2cccc(-c3ccc(N4CCCC4)nn3)c2)cc1OC	17%	-7%	-14%[10.9 µM]
O=C(CSc1nnc(-c2ccc(Cl)cc2)o1)c1ccc([N+](=O)[O-])cc1	27%	-9%	-5%[10.9 µM]
Oc1ccc(O)cc1	12%	-2%	10µM*
Cc1cc(C)c2oc(-c3cccc(NC(=O)c4ccc(Br)o4)c3)nc2c1	-2%	-9%	-7%[10.9 µM]
Oc1ccc(NCc2ccccc2OCc2ccccc2Cl)cc1	-7%	0%	-9%[10.9 µM]
O=C(/C=C\Nc1ccc2c(c1)OCO2)c1ccccn1	2.5µM*	1.6µM*	-86%
CN(C)c1ccc(/C=C(\C#N)c2nc3ccccc3c(=O)[nH]2)cc1	0.32µM*	0.32µM*	-6%[10.9 µM]
CN1CC[C@H](CN2c3ccccc3Sc3ccccc32)C1	-9%[9.22 µM]	0%[9.22 µM]	-5%[10.9 µM]
